The nature of assay [1]: antimalarial activity against Dd2 strain (AID 2302;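 active = growth inhibition above 50% at the single 2 µM test dose, taken to imply half-maximal potency below 2 µM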;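 also: 0% = DMSO untreated growth and 100% = chloroquine plus artemisinin killed control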). To be noted: P. falciparum Dd2 in RBCs, LDH growth readout, 72 h; at 2 µM; active compounds read high.
A short description of assay [2]: human hepatoma cell viability loss – ATP luminescence, cytotoxicity control for P. falciparum antimalarial project, primary screen (AID 2303;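 active = inhibition above 50%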;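 also: 0% = DMSO wells and 100% = digitonin-killed cells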). To be noted: HepG2 viability, 24-48 h, at 10 µM, active compounds read high.
The target in assay [3] is L-lactate dehydrogenase (Plasmodium falciparum (isolate CDC / Honduras)) (UniProt Q27743). Description: PfLDH activity inhibition – cell lysate, 3D7 strain, counter-screen for P. falciparum growth inhibition project (AID 2304).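 Also: 0% = vehicle and 100% = reference inhibitor.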 To be noted: P. falciparum 3D7 crude extract, LDH APAD/NBT absorbance; at 2 µM; active compounds read high. Background: A counterscreen serves to expose hits that act by an unwanted route or on another target.

Assay [4] is described as follows: inhibition of 3D7 malaria parasite growth – strain 3D7 (AID 2306).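 Also: 0% = DMSO wells and 100% = chloroquine plus artemisinin control wells.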 To be noted: P. falciparum 3D7 erythrocytic growth, LDH absorbance, 72 h; at 2 µM; active compounds read high.
In assay [5] the target is Calcium-dependent protein kinase 1 (Plasmodium falciparum (isolate 3D7)) (UniProt P62344). Description: PfCDPK1 kinase inhibitors, biochemical, TCAMS library (AID 1159585; cut-off not given, nearly all actives have IC50 up to about 0.98 µM;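 also: inhibitors leave more ATP so luminescence rises with inhibition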). To be noted: recombinant PfCDPK1, Kinase-Glo ATP depletion luminescence. (In general: Kinase-Glo reads ATP consumption through a luciferase reaction.)
The target of assay [6] is Plasmodium falciparum protein kinase 6 (PK6, PF3D7_1337100) (UniProt Q8IDW1). Description: PfPK6 kinase inhibitors, biochemical, TCAMS library (AID 1159586). To be noted: recombinant PfPK6, Kinase-Glo ATP depletion luminescence.
The target of assay [7] is Protein kinase 7 (PK7), Plasmodium falciparum 3D7 (PF3D7_0213400) (UniProt Q7YTF7). Description: inhibition of Plasmodium PK7 catalytic activity – biochemical, TCAMS antimalarial set, Kinase-Glo luminescence (AID 1159587). To be noted: recombinant PfPK7, Kinase-Glo ATP depletion luminescence.
The target in assay [8] is Calcium-dependent protein kinase 4 (Plasmodium falciparum (isolate 3D7)) (UniProt Q8IBS5). Description: PfCDPK4 kinase inhibitors, biochemical, TCAMS library (AID 1159588; cut-off not given, nearly all actives have IC50 up to about 0.91 µM). To be noted: recombinant PfCDPK4, Kinase-Glo ATP depletion luminescence.

Consider 20 compounds from PubChem BioAssay.

The structures appear in SMILES notation. Unmarked numbers belong to inactive results. For some of these results: Results with a measured potency or affinity are listed apart. Activity calls are given as the source filed them. Unless noted, no rule for the calls is given here.

Chain of Plasmodium falciparum protein kinase 6 (PK6, PF3D7_1337100) (Q8IDW1 1-305): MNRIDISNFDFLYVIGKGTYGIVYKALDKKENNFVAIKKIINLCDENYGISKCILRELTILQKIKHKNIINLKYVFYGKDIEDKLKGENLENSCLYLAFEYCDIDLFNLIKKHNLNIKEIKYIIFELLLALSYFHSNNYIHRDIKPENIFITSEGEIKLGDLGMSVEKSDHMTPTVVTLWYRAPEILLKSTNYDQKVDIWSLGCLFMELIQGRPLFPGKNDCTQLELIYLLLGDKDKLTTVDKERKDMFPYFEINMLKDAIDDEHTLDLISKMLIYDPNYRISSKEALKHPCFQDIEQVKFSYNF
Chain of Protein kinase 7 (PK7), Plasmodium falciparum 3D7 (PF3D7_0213400) (Q7YTF7 1-343): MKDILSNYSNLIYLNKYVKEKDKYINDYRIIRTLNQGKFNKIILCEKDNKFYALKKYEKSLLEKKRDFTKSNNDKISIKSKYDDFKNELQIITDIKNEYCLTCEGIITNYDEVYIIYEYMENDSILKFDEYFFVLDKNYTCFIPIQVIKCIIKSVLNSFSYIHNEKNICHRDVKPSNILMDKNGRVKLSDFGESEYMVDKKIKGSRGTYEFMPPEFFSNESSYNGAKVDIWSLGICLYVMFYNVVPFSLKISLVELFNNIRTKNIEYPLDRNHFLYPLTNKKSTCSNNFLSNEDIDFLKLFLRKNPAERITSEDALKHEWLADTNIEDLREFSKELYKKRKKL
Chain of L-lactate dehydrogenase (Plasmodium falciparum (isolate CDC / Honduras)) (Q27743 whole entry, looked up): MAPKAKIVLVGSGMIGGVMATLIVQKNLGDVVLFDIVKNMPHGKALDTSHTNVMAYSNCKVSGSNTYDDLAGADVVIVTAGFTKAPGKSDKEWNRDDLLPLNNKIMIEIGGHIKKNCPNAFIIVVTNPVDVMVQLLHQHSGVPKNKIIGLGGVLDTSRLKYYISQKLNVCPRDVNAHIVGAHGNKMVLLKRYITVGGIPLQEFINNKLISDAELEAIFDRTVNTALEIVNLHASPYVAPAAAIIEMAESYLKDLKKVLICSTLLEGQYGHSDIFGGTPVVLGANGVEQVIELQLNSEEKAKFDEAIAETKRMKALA
Chain of Calcium-dependent protein kinase 4 (Plasmodium falciparum (isolate 3D7)) (Q8IBS5 whole entry, looked up): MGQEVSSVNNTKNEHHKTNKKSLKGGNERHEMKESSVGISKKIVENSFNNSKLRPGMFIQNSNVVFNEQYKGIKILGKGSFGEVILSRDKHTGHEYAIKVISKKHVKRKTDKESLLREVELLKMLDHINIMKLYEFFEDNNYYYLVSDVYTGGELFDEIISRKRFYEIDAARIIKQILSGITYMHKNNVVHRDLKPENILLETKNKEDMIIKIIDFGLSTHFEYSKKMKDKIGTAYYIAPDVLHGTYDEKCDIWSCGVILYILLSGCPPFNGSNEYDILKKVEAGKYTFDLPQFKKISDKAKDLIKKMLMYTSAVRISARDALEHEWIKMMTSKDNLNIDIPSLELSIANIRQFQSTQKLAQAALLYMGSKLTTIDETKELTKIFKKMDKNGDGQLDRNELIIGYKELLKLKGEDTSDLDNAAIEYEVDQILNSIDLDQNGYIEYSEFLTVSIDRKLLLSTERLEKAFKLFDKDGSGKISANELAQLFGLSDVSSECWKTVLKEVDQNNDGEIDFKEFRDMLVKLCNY
Chain of Calcium-dependent protein kinase 1 (Plasmodium falciparum (isolate 3D7)) (P62344 whole entry, looked up): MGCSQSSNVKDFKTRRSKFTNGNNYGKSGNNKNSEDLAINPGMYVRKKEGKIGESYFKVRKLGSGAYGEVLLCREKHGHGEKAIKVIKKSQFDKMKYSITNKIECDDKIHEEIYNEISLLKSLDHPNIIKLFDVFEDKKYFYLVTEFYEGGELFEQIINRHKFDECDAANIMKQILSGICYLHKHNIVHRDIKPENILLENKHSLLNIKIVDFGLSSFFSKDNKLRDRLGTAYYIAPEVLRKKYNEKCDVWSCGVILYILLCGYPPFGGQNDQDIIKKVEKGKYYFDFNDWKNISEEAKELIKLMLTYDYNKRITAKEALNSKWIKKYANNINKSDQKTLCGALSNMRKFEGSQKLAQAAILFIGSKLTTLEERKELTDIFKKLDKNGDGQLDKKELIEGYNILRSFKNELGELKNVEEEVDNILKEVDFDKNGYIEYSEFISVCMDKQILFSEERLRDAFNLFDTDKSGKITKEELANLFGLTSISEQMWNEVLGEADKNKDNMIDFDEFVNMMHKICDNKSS

As to `CCOc1ccc(C(=O)N2CCOC(CCN3CCC(c4ccccc4)CC3)(c3ccc(Cl)c(Cl)c3)C2)cc1` (stereo not given), the growth inhibition in assay [1] is 71% (active); in assay [4] it was 88% (active). Besides, the figures for the inhibition in assay [2] and in assay [3] were 14% and 8%, respectively. For the same compound, the result in assay [5], in assay [6], in assay [7] and in assay [8] was inactive.

As for `CC(C)CCN1C(=O)C(NC(=O)Oc2ccccc2)C(=O)N(CC23CC4CC(CC(C4)C2)C3)c2ccccc21` (stereo not given), the values for the growth inhibition in assay [1] and in assay [4] were 4% and 95% (active), respectively. For the same compound, the inhibition in assay [2] is 3%; in assay [3], 0%. Moreover, the outcome in assay [5], in assay [6], in assay [7] and in assay [8] was inactive.

Turning to `CCCCN(CCCC)CCCN(CCCN(CCCC)CCCC)c1cc(C)nc(Nc2ccc3cc(Br)ccc3c2)n1`, the figures for the growth inhibition in assay [1] and in assay [4] were 99% (active) and 101% (active), respectively. In addition, the values for the inhibition in assay [2] and in assay [3] were 52% (active) and 5%, respectively. Moreover, the outcome in assay [5], in assay [6], in assay [7] and in assay [8] was inactive.

Regarding `COc1cccc(-c2nn(C)c3sc(C(=O)Nc4cccnc4)cc23)c1`, the growth inhibition in assay [1] was 34%; in assay [4], 86% (active). The inhibition in assay [2] was 1%; in assay [3] it was -2%. For the same compound, the result in assay [5], in assay [6], in assay [7] and in assay [8] was inactive.

Take `COc1ccc(OCCCON)cc1`: the growth inhibition is -3% in assay [1] and 98% (active) in assay [4]. Also, the inhibition was 3% in assay [2] and -1% in assay [3]. Besides, the result in assay [5], in assay [6], in assay [7] and in assay [8] was inactive.

As to `Nc1nc2ccc(CN(C=O)c3ccc(C(=O)N[C@@H](CCC(=O)O)C(=O)O)cc3)cc2c(=O)[nH]1`, the values for the growth inhibition in assay [1] and in assay [4] were 94% (active) and 93% (active), respectively. For the same compound, the results for the inhibition in assay [2] and in assay [3] were -5% and 2%, respectively. The result in assay [5], in assay [6], in assay [7] and in assay [8] was inactive.

As to `O=C(Nc1cccc(CN2CCCN(Cc3ncc[nH]3)CC2)c1)c1ccc(Cl)c(Cl)c1`, the growth inhibition in assay [1] was 16%; in assay [4], 100% (active). In addition, the inhibition in assay [2] is 8%; in assay [3], 1%. In addition, the result in assay [5], in assay [6], in assay [7] and in assay [8] was inactive.

With `Cc1ccc(NC(=O)NC2CCN(CCCCCNC(=O)/C=C/c3ccc(Cl)c(Cl)c3)CC2)cc1C`, the growth inhibition was 25% in assay [1] and 101% (active) in assay [4]. The inhibition in assay [2] was 36%; in assay [3], -3%. In addition, the outcome in assay [5], in assay [6], in assay [7] and in assay [8] was inactive.

Regarding `Cc1cc(Nc2ccc3ccccc3c2)n2ncnc2n1`, the growth inhibition in assay [1] is 95% (active); in assay [4], 96% (active). Also, the inhibition in assay [2] was 11%; in assay [3], -2%. Moreover, the result in assay [5], in assay [6], in assay [7] and in assay [8] was inactive.

Take `Oc1ccc(CCNc2nc(NCCCOc3cccc(-c4ccccc4)c3)nc(N3CCNCC3)n2)cc1`: the growth inhibition in assay [1] is 14%; in assay [4], 89% (active). Also, the figures for the inhibition in assay [2] and in assay [3] were 40% and -2%, respectively. Moreover, the outcome in assay [5], in assay [6], in assay [7] and in assay [8] was inactive.

With `CC(C)(C)c1cc(CN2CCN(Cc3ccccc3)CC2)cc(C(C)(C)C)c1O`, the growth inhibition in assay [1] was 0%; in assay [4], 97% (active). Moreover, the inhibition in assay [2] was 9%; in assay [3], 0%. The outcome in assay [5], in assay [6], in assay [7] and in assay [8] was inactive.

Consider `CC(=O)N1CCN(c2ccc(NC(=O)c3oc(-c4ccccc4)nc3C(F)(F)F)cn2)CC1`, for which the growth inhibition was 93% (active) in assay [1] and 92% (active) in assay [4]. Besides, the inhibition in assay [2] was -6%; in assay [3], -2%. In addition, the outcome in assay [5], in assay [6], in assay [7] and in assay [8] was inactive.

On to `Cc1[nH]nc2ccc(-c3cc(OC[C@@H](N)Cc4ccccc4)cnc3-c3ccc(OCc4cccc(F)c4)cc3)cc12`, for which the growth inhibition was 59% (active) in assay [1] and 98% (active) in assay [4]. Further, the inhibition is 97% (active) in assay [2] and -5% in assay [3]. Moreover, the outcome in assay [5], in assay [6], in assay [7] and in assay [8] was inactive.

As to `N#Cc1cccc(CN2CCCN(c3ccc(NC(=O)c4cccs4)cc3)CC2)c1`, the results for the growth inhibition in assay [1] and in assay [4] were 95% (active) and 96% (active), respectively. Besides, the inhibition in assay [2] and in assay [3] was -2% each time. Also, the outcome in assay [5], in assay [6], in assay [7] and in assay [8] was inactive.

As to `Oc1cccc(-c2nc3ccc(C4=N[C@@H]5CCCC[C@H]5N4)cc3[nH]2)c1`, the growth inhibition in assay [1] was 99% (active); in assay [4] it was 94% (active). The inhibition was 3% in assay [2] and 2% in assay [3]. Further, the result in assay [5], in assay [6], in assay [7] and in assay [8] was inactive.

Regarding `N#Cc1ccc(CN2CCC(Oc3ccc(NC(=O)c4cccs4)cc3Cl)C2)cc1` (stereo not given), the growth inhibition in assay [1] is 95% (active); in assay [4], 96% (active). The values for the inhibition in assay [2] and in assay [3] were 31% and -2%, respectively. Also, the result in assay [5], in assay [6], in assay [7] and in assay [8] was inactive.

Turning to `CC(C)(C)c1ccc(C(=O)Nc2ccc3nc4c(c(N)c3c2)CCCC4)cc1`, the growth inhibition is 99% (active) in assay [1] and 100% (active) in assay [4]. For the same compound, the inhibition in assay [2] is 21%; in assay [3], -4%. Also, the outcome in assay [5], in assay [6], in assay [7] and in assay [8] was inactive.

Take `CC(C)c1ccc(-c2noc(SCC(=O)N3CCCCC3C)n2)cc1` (stereo not given): the growth inhibition in assay [1] and in assay [4] was 92% (active) throughout. In addition, the values for the inhibition in assay [2] and in assay [3] were 21% and 2%, respectively. For the same compound, the outcome in assay [5], in assay [6], in assay [7] and in assay [8] was inactive.

Take `CN(C)CCC=C1c2ccccc2Sc2c(O)cc(Cl)cc21`: the growth inhibition in assay [1] was 80% (active); in assay [4], 100% (active). The inhibition in assay [2] is 8%; in assay [3], -9%. Further, the result in assay [5], in assay [6], in assay [7] and in assay [8] was inactive.

As for `COc1ccc(O)c(C(=O)NCCc2ccc(OC)c(-c3ccc(C(C)(C)C)cc3)c2)c1`, the growth inhibition was 91% (active) in assay [1] and 88% (active) in assay [4]. Also, the values for the inhibition in assay [2] and in assay [3] were 11% and 5%, respectively. In addition, the outcome in assay [5], in assay [6], in assay [7] and in assay [8] was inactive.

In general, inhibition refers to the drop in the measured response relative to a control, in per cent.
